Activation factor and activity change, negative = activation data for 84 molecules are collected here from PubChem BioAssay AID434970 (Sanford-Burnham Center for Chemical Genomics, 2010).

Structures are written as SMILES. The whole screen tested about 11,000 compounds, of which about 310 (2.8%) were called active. No stated cut-off is given here; in the data, active means activity change below about -85%; inactive means the rest. The sample as a whole holds a higher share of actives than the screen did.

This test deals with intestinal alkaline phosphatase [Mus musculus]. The test can be described thus: activators of mouse IAP, confirmation, biochemical, luminescence, single concentration (AID 434970). To be noted: purified mouse IAP, CDP-Star luminescence, 30 min, at 10 µM; activation factor: measured here: IAP activation factor, stronger effect = higher value; activity change, negative = activation: stronger effect = lower value.
With `O=C(N/N=C/c1ccc([N+](=O)[O-])o1)c1ccccc1NS(=O)(=O)c1cccs1`, the activation factor came to 0.375 and the activity change, negative = activation was 62.5% (inactive).
Taken in the same sequence, the figures for `Cc1cccc(-c2noc(CCC(=O)N3CCN(c4cc(C)ccc4C)CC3)n2)c1` were 0.938 and 6.25% (inactive).
The matching figures for `NS(=O)(=O)c1cc(C(=O)NC2CCSc3ccccc32)ccc1Cl` (stereo not drawn): 0.16 and 84% (inactive).
In the case of `O=C(Nc1ccc(SC(F)F)cc1)c1cccc2nc3ccccc3nc12`, the activation factor was determined as 0.946 and the activity change, negative = activation was 5.4% (inactive).
With `CC(=O)Nc1cccc(NC(=O)Nc2ccc(C)c(Cl)c2)c1`, the activation factor came to 1.9 and the activity change, negative = activation was -89.6% (inactive).
The matching figures for `CCOc1ccc(CN2CCC(n3nccc3NC(=O)CCCc3ccccc3)CC2)cc1`: 1.83 and -83% (inactive).
The matching figures for `Cc1ccc(C)c(CN2CCC(CNC(=O)Nc3cccc(Cl)c3C)CC2)c1`: 2.47 and -147% (active).
The matching figures for `O=C(Nc1cccn(Cc2ccccc2)c1=O)NC1CCCCC1`: 0.945 and 5.5% (inactive).
For `S=C(NCCNCc1ccccc1)NC1CCCCC1`, the activation factor was 1.18 and the activity change, negative = activation is -18% (inactive).
Taken in the same sequence, the figures for `Cc1onc(-c2ccccc2)c1CNC(=O)Nc1ccc(C(F)(F)F)cc1` were 1.99 and -99.1% (active).
Taken in the same sequence, the figures for `Cc1cc2cc(CNC(=S)NCc3ccccc3)ccc2n1C` were 1.2 and -20% (inactive).
The matching figures for `COc1ccc(NC(=O)Nc2ccc3c(c2)C(=O)N([C@H](C)CO)C[C@H](C)[C@@H](CN(C)C(=O)NC2CCCCC2)O3)cc1`: 1.64 and -64% (inactive).
As for `Cc1cc(C)c2c(n1)nn1c(NCCOCCO)cc(C)nc21`, the activation factor was found to be 0.968 and the activity change, negative = activation is 3.25% (inactive).
Taken in the same sequence, the figures for `CC(=O)Nc1ccc(NS(C)(=O)=O)cc1` were 0.891 and 10.9% (inactive).
As for `O=C(Nc1ccc(Cl)cc1)Nc1cc(S(=O)(=O)N2CCOCC2)ccc1N1CCCC1`, the activation factor worked out at 2.15 and the activity change, negative = activation is -116% (active).
The matching figures for `O=C(NCC1CCN(Cc2cccc(Cl)c2)CC1)Nc1ccccc1Cl`: 2.17 and -118% (active).
The matching figures for `CC(C)(C)c1nc(NC(=O)Nc2ccccc2)sc1Br`: 2.12 and -112% (active).
The matching figures for `C[C@H](CO)N1C[C@H](C)[C@H](CN(C)S(=O)(=O)c2ccccc2)Oc2ccc(NC(=O)NC3CCCCC3)cc2CC1=O`: 1.71 and -71.4% (inactive).
On to `CC(NC(=O)Nc1ccc(Cl)cc1)C(c1cccs1)N1CCOCC1` (stereo not drawn), for which the activation factor came to 1.71 and the activity change, negative = activation was -71.1% (inactive).
Taken in the same sequence, the figures for `C=C(C)c1cccc(C(C)(C)NC(=O)NCC2COCCO2)c1` (stereo not drawn) were 1.09 and -9.1% (inactive).
The matching figures for `CC(=O)c1ccc(NC(=O)CCn2c(=O)oc3ccccc32)cc1`: 1.03 and -3.25% (inactive).
For `Clc1ccc2nc(C3CCN(Cc4nnnn4C4CCCCC4)CC3)[nH]c2c1`, the activation factor turned out to be 1.15 and the activity change, negative = activation is -14.6% (inactive).
The matching figures for `Cc1nnc(SCCC(C)C)[nH]c1=O`: 1.13 and -12.6% (inactive).
The matching figures for `COc1ccccc1-c1cc(C(F)(F)F)nc(N2CCCC2)n1`: 0.939 and 6.15% (inactive).
Taken in the same sequence, the figures for `COc1cccc(NC(=O)NCCCCc2ccccc2)c1` were 2.16 and -116% (active).
With `CCOC(=O)CN(C(=O)CN1CCC(n2nnc3cc(C)ccc32)CC1)c1ccccc1`, the activation factor was found to be 0.982 and the activity change, negative = activation is 1.8% (inactive).
The matching figures for `O=C(Nc1cccc(F)c1)C1CC(=O)N(c2ccc(Cl)cc2)C1` (stereo not drawn): 1.07 and -7.45% (inactive).
Regarding `CC[C@]12c3[nH]c4cc(CCC(=O)N(C)C)ccc4c3CCN1C(=O)[C@@H](CC(=O)NCC13CC4CC(CC(C4)C1)C3)C[C@@H]2C(=O)N1CCN(C(=O)C2CC2)CC1`, the activation factor is 1.15 and the activity change, negative = activation was -14.6% (inactive).
As for `CCCN1C2CCCC1CC(NC(=O)Nc1cccc(C(C)=O)c1)C2` (stereo not drawn), the activation factor came out at 1.05 and the activity change, negative = activation is -5.35% (inactive).
On to `O=C(CNC1CCCCCC1)Nc1ccccc1N1CCCCC1`, for which the activation factor was determined as 1.04 and the activity change, negative = activation is -3.7% (inactive).
Taken in the same sequence, the figures for `CC(Sc1nnc(-c2ccco2)o1)C(=O)Nc1ccc(OC(F)F)cc1` (stereo not drawn) were 0.893 and 10.7% (inactive).
Taken in the same sequence, the figures for `COc1cc(C2Nc3cc(Cl)c(S(N)(=O)=O)cc3S(=O)(=O)N2)ccc1OCc1ccccc1` (stereo not drawn) were 0.84 and 16% (inactive).
Take `Cn1c(Cn2cnc3ccccc32)nnc1SCC(=O)CC(=O)Nc1ccccc1`: the activation factor was 0.996 and the activity change, negative = activation is 0.45% (inactive).
Taken in the same sequence, the figures for `O=C(NCc1ccccn1)NC12CC3CC(CC(C3)C1)C2` were 1.06 and -6.25% (inactive).
The matching figures for `O=C(Cc1ccccc1)NNC(=O)Nc1cccc(Cl)c1`: 0.911 and 8.85% (inactive).
Regarding `CCOc1ccc(-n2cc(C(=O)Nc3cccc(Cl)c3)c3cc(OC)c(OC)cc3c2=O)cc1`, the activation factor was 1.1 and the activity change, negative = activation was -10.2% (inactive).
In the case of `O=C(Cc1cccs1)Nc1nnc(CCc2ccccc2)s1`, the activation factor was 1.15 and the activity change, negative = activation was -14.7% (inactive).
Taken in the same sequence, the figures for `S=C(NCc1ccccc1)Nc1cccc(Cl)c1` were 1.4 and -40.5% (inactive).
Taken in the same sequence, the figures for `Cc1occc1-c1nnc(SCC(=O)Nc2ccc3c(c2)OCO3)n1CC1CCCO1` (stereo not drawn) were 0.919 and 8.1% (inactive).
Taken in the same sequence, the figures for `O=C(NCCCCc1ccccc1)NC[C@@H]1CC[C@@H](Cc2ccc(-c3ccccc3)cc2)O1` were 4.44 and -344% (active).
As for `COc1ccc(S(=O)(=O)N2CCC(C(=O)Nc3cccc(Cl)c3)CC2)cc1OC`, the activation factor was 1.62 and the activity change, negative = activation is -61.7% (inactive).
Taken in the same sequence, the figures for `CC(C)c1ccc(NC(=O)NC2CCN(CC(=O)Nc3cccc4ccccc34)CC2)cc1` were 3.72 and -272% (active).
The matching figures for `Cn1cc(C(=O)c2ccccc2)cc1-c1nc2ccccc2n1C`: 1.13 and -13.2% (inactive).
For `Cc1ccc(C)c(N(C)C(=O)c2coc(=O)c3ccccc23)c1`, the activation factor was found to be 0.967 and the activity change, negative = activation is 3.3% (inactive).
In the case of `CC(Sc1ccc(Cl)cc1)C(=O)Nc1ccc(S(=O)(=O)N2CCOCC2)cc1` (stereo not drawn), the activation factor was found to be 1.07 and the activity change, negative = activation is -7.35% (inactive).
The matching figures for `COc1cccc(-n2c(SCC(=O)Nc3nccs3)nnc2-c2ccoc2C)c1`: 0.982 and 1.8% (inactive).
The matching figures for `O=C(Nc1c(-c2ccccc2)nc2sccn12)c1ccccc1`: 0.907 and 9.25% (inactive).
For `S=C(NCc1ccc(Cl)cc1Cl)Nc1ccccc1`, the activation factor is 1.41 and the activity change, negative = activation is -41% (inactive).
`O=C(NCc1ccccc1)NC1(C(=O)N2CCCC2)CCCCC1`: the activation factor was determined as 0.94 and the activity change, negative = activation is 6% (inactive).
The matching figures for `CCCn1c(Nc2ccccc2C)nc2ccccc21`: 0.988 and 1.25% (inactive).
In the case of `Cc1cc(C)cc(NC(=O)Nc2ccc(N3CCCCC3)cc2)c1`, the activation factor came out at 1.16 and the activity change, negative = activation was -15.9% (inactive).
As for `Cc1ccc(NC(=O)N/C=C/c2ccc(Cl)cc2)cc1`, the activation factor turned out to be 1.09 and the activity change, negative = activation is -9.1% (inactive).
For the molecule `CCOC(=O)C1=C(C)N(C[C@@H]2CC[C@@H](Cc3ccc(-c4ccccc4)cc3)O2)C(=O)NC1c1ccc(C(F)(F)F)cc1` (stereo partly drawn), the activation factor amounted to 0.924 and the activity change, negative = activation was 7.6% (inactive).
The matching figures for `C#CCOCCOCCOCCNc1nc(N2CCN(C(=O)CCCCCCCCCCNC(=O)[C@H]([C@@H](C)CC)n3cc(CCCCN=C(N)N)nn3)CC2)nc(N2CCN(C(=O)CCCCCCCCCCNC(=O)[C@@H]([C@H](C)O)n3cc(C)nn3)CC2)n1`: 14.6 and -1360% (active).
Turning to `COc1cccc(NC(=O)CN(c2cccc(C(F)(F)F)c2)S(C)(=O)=O)c1`, the activation factor amounted to 1.12 and the activity change, negative = activation is -12.2% (inactive).
The matching figures for `CC(=O)c1c(C)[nH]c(C(=O)N2CCN(c3cc(Cl)ccc3C)CC2)c1C`: 1.14 and -13.5% (inactive).
Taken in the same sequence, the figures for `COc1ccc(CNC(=S)Nc2cccc(Cl)c2)cc1` were 1.25 and -24.7% (inactive).
On to `OC[C@@H]1[C@@H](c2ccc(F)cc2)C(c2cccc(Cl)c2)=NN1c1ccccc1`, for which the activation factor was found to be 1.96 and the activity change, negative = activation was -96.2% (inactive).
Taken in the same sequence, the figures for `C[C@H](CO)N1C[C@H](C)[C@@H](CN(C)S(=O)(=O)c2ccccc2)Oc2ccc(NC(=O)Nc3ccccc3)cc2C1=O` were 2.62 and -162% (active).
Take `CC(C)(C)OC(=O)N[C@@H](Cc1ccccc1)c1nnc(SCC(=O)O)o1`: the activation factor was 0.956 and the activity change, negative = activation is 4.4% (inactive).
The matching figures for `CN(c1cccc(NC(=O)Nc2cccc(Cl)c2)c1)S(C)(=O)=O`: 2.47 and -147% (active).
The matching figures for `O=c1ccc(NS(=O)(=O)c2ccc(Cl)cc2)cn1Cc1ccc(Cl)c(Cl)c1`: 0.948 and 5.2% (inactive).
On to `Cc1c(CN2CCC(C(=O)Nc3cccc(-c4cccc(Cl)c4)c3)CC2)cnn1C`, for which the activation factor was 4.12 and the activity change, negative = activation is -312% (active).
Taken in the same sequence, the figures for `Cc1ccc(NCc2nnc(SCC(=O)N3CCCc4ccccc43)o2)c(C)c1` were 1.02 and -2.3% (inactive).
The matching figures for `Cc1ccc(C2CC(=O)Oc3cc(C)cc(C)c32)cc1` (stereo not drawn): 1.06 and -5.5% (inactive).
The matching figures for `Cn1c(=O)c2c(nc(NC3CCCCC3)n2CC(=O)C23CC4CC(CC(C4)C2)C3)n(C)c1=O`: 5.65 and -465% (active).
With `O=C(NCC1CCN(Cc2cccc(Cl)c2)CC1)Nc1ccc(Cl)cc1`, the activation factor worked out at 1.9 and the activity change, negative = activation was -89.5% (inactive).
The matching figures for `CNC(=O)CCC(=O)Nc1ccc(C(=O)OC)cc1`: 0.98 and 2.05% (inactive).
The matching figures for `CCOC(=O)c1ccc(NC(=O)c2ccc3c(c2)OCO3)cc1`: 0.959 and 4.1% (inactive).
Taken in the same sequence, the figures for `COC(=O)[C@@]1(C)[C@H]2C(=O)N(C)C(=O)[C@H]2[C@H]2CN=C(SCc3ccc(Cl)cc3)N21` were 1.1 and -9.6% (inactive).
For `COC(=O)c1ccc(NC(=O)Nc2ccc(C)cc2)cc1`, the activation factor came to 2.15 and the activity change, negative = activation was -115% (active).
The matching figures for `CN1CC2([N+](=O)[O-])CC=C(Oc3ccccc3)C([N+](=O)[O-])(C1)C2` (stereo not drawn): 0.919 and 8.05% (inactive).
The matching figures for `Cc1cccc(CN2CCC(CNC(=O)Nc3ccc(F)c(Cl)c3)CC2)c1`: 2.15 and -115% (active).
The matching figures for `CC1CCCC(C(=O)O)N1C(=O)CCS` (stereo not drawn): 0.988 and 1.25% (inactive).
On to `O=C(Cn1c(-c2ccccc2Cl)nc2ccccc21)Nc1cccc(Cl)c1`, for which the activation factor amounted to 2.51 and the activity change, negative = activation is -151% (active).
Taken in the same sequence, the figures for `O=C(Nc1ccc(F)c(Cl)c1)Nc1csc2ccccc12` were 2.15 and -115% (active).
Taken in the same sequence, the figures for `CC(=O)N1CCN(c2ccc(NCc3ccc(C)cc3)cc2)CC1` were 1.09 and -9.45% (inactive).
The matching figures for `CCN(CC)S(=O)(=O)c1cccc(NC(=O)c2cc3ccccc3o2)c1`: 0.883 and 11.7% (inactive).
As for `CC(C)CCNC(=O)COc1ccc2c(c1)C(=O)CC(C)(C)O2`, the activation factor was 1 and the activity change, negative = activation is -0.15% (inactive).
For the molecule `O=C(NCCOc1ccccc1F)Nc1ccc(Br)cc1`, the activation factor was found to be 1.46 and the activity change, negative = activation was -45.9% (inactive).
Taken in the same sequence, the figures for `COC(=O)c1sc2ncn(-n3c(C)ccc3C)c(=O)c2c1C` were 1.03 and -3.25% (inactive).
The matching figures for `COCCC(=O)N(Cc1ccc2c(c1)OCO2)C(C(=O)NC1CCCCC1)c1ccncc1` (stereo not drawn): 0.912 and 8.8% (inactive).
Taken in the same sequence, the figures for `CCOC(=O)c1sc(N=NC2=C(O)CC(C)(C)CC2=O)c(C(=O)OCC)c1C` were 3.1 and -210% (active).
As for `COc1ccccc1NC(=O)c1cc(S(=O)(=O)N2CCOCC2)ccc1Cl`, the activation factor worked out at 0.877 and the activity change, negative = activation is 12.2% (inactive).
